About 2,000 (36%) of roughly 5,500 compounds were called active. Inconclusive results (about 18%) are left out. No stated cut-off is given here; in the data, active means normalized growth mostly below about 0.91 (no sharp cut-off); inconclusive means no clear call, values can overlap the other calls; inactive means mostly above about 0.92. Some of the results follow.
Test: chemical genetic growth profiling, strain panel (AID 1159580);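 further: tested at 20 µM; growth read once vehicle control cultures reached saturation at 30 °C; 1 = growth at the plate median or of vehicle wells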
Settings: growth OD

Measured: normalized growth

OC[C@H]1O[C@@](CO)(O[C@@H]2O[C@H](CO)[C@@H](O)[C@H](O)[C@H]2O)[C@@H](O[C@@H]2O[C@H](CO)[C@@H](O)[C@H](O)[C@H]2O)[C@@H]1O
inactive: S. cerevisiae deletion strains, locus YJR043C, strain POL32, stronger effect = lower value 1.04 | S. cerevisiae deletion strains, locus YJR066W, strain TOR1, stronger effect = lower value 0.956 | S. cerevisiae deletion strains, locus YKL009W, strain mrt4, stronger effect = lower value 1.03 | S. cerevisiae deletion strains, locus YKL068W, stronger effect = lower value 0.997 | S. cerevisiae deletion strains, locus YKL085W, strain MDH1 (second series), stronger effect = lower value 1.01 | S. cerevisiae deletion strains, locus YKL085W, strain MDH1, stronger effect = lower value 1.01 | S. cerevisiae deletion strains, locus YKL160W, strain elf1, stronger effect = lower value 1.02 | S. cerevisiae deletion strains, locus YKR026C, strain gcn3, stronger effect = lower value 0.994 | S. cerevisiae deletion strains, locus YKR091W, strain srl3, stronger effect = lower value 1.01 | S. cerevisiae deletion strains, locus YLL001W, strain dnm1, stronger effect = lower value 0.996 | S. cerevisiae deletion strains, locus YLL026W, stronger effect = lower value 1.02 | S. cerevisiae deletion strains, locus YLL041C, strain sdh2, stronger effect = lower value 1.01 | S. cerevisiae deletion strains, locus YLR027C, strain aat2, stronger effect = lower value 1.01 | S. cerevisiae deletion strains, locus YLR039C, strain RIC1, stronger effect = lower value 1.18 | S. cerevisiae deletion strains, locus YLR058C, strain SHM2, stronger effect = lower value 1.03 | S. cerevisiae deletion strains, locus YLR102C, strain apc9, stronger effect = lower value 1.02 | S. cerevisiae deletion strains, locus YLR113W, strain HOG1, stronger effect = lower value 0.986 | S. cerevisiae deletion strains, locus YLR221C, strain rsa3, stronger effect = lower value 1.01 | S. cerevisiae deletion strains, locus YLR258W, strain gsy2, stronger effect = lower value 1.02 | S. cerevisiae deletion strains, locus YLR262C, strain YPT6 (second series), stronger effect = lower value 1 | S. cerevisiae deletion strains, locus YLR262C, strain YPT6, stronger effect = lower value 1.16 | S. cerevisiae deletion strains, locus YLR268W, strain sec22, stronger effect = lower value 1.05 | S. cerevisiae deletion strains, locus YLR320W, strain mms22, stronger effect = lower value 1.03 | S. cerevisiae deletion strains, locus YLR330W, strain CHS5, stronger effect = lower value 1.02 | S. cerevisiae deletion strains, locus YLR342W, strain FKS1 (second series), stronger effect = lower value 1.08 | S. cerevisiae deletion strains, locus YLR342W, strain FKS1, stronger effect = lower value 1.02 | S. cerevisiae deletion strains, locus YLR357W, strain rsc2, stronger effect = lower value 0.991 | S. cerevisiae deletion strains, locus YLR370C, strain arc18, stronger effect = lower value 1.03 | S. cerevisiae deletion strains, locus YLR371W, strain rom2, stronger effect = lower value 0.999 | S. cerevisiae deletion strains, locus YLR384C, strain iki3, stronger effect = lower value 1.01 | S. cerevisiae deletion strains, locus YLR418C, strain cdc73, stronger effect = lower value 1.09 | S. cerevisiae deletion strains, locus YML016C, strain PPZ1, stronger effect = lower value 1.01 | S. cerevisiae deletion strains, locus YML032C, strain rad52, stronger effect = lower value 1.03 | S. cerevisiae deletion strains, locus YML120C, strain ndi1, stronger effect = lower value 1.03 | S. cerevisiae deletion strains, locus YML124C, strain tub3, stronger effect = lower value 1.01 | S. cerevisiae deletion strains, locus YMR058W, strain fet3, stronger effect = lower value 1.02 | S. cerevisiae deletion strains, locus YMR078C, strain ctf18, stronger effect = lower value 1.02 | S. cerevisiae deletion strains, locus YMR125W, strain sto1, stronger effect = lower value 1.02 | S. cerevisiae deletion strains, locus YMR129W, stronger effect = lower value 1.03 | S. cerevisiae deletion strains, locus YMR205C, strain PFK2, stronger effect = lower value 1.04 | S. cerevisiae deletion strains, locus YMR223W, strain ubp8, stronger effect = lower value 1.03 | S. cerevisiae deletion strains, locus YMR231W, strain pep5, stronger effect = lower value 1.01 | S. cerevisiae deletion strains, locus YMR263W, strain SAP30, stronger effect = lower value 1.02 | S. cerevisiae deletion strains, locus YMR307W, strain GAS1, stronger effect = lower value 1.03 | S. cerevisiae deletion strains, locus YNL067W, strain RPL9B, stronger effect = lower value 1.03 | S. cerevisiae deletion strains, locus YNL071W, strain lat1, stronger effect = lower value 1.01 | S. cerevisiae deletion strains, locus YNL128W, strain TEP1, stronger effect = lower value 1.03 | S. cerevisiae deletion strains, locus YNL183C, strain NPR1, stronger effect = lower value 0.946 | S. cerevisiae deletion strains, locus YNL209W, strain ssb2, stronger effect = lower value 1.02 | S. cerevisiae deletion strains, locus YNL233W, strain BNI4, stronger effect = lower value 1.06 | S. cerevisiae deletion strains, locus YNL248C, strain rpa49, stronger effect = lower value 1.01 | S. cerevisiae deletion strains, locus YNL250W, strain rad50, stronger effect = lower value 1.03 | S. cerevisiae deletion strains, locus YNL271C, strain bni1, stronger effect = lower value 1.02 | S. cerevisiae deletion strains, locus YNL298W, strain CLA4, stronger effect = lower value 1.02 | S. cerevisiae deletion strains, locus YNL307C, strain MCK1, stronger effect = lower value 1.01 | S. cerevisiae deletion strains, locus YNL322C, strain KRE1 (second series), stronger effect = lower value 1.02 | S. cerevisiae deletion strains, locus YNR049C, strain mso1, stronger effect = lower value 1.02 | S. cerevisiae deletion strains, locus YNR052C, strain pop2, stronger effect = lower value 1.03 | S. cerevisiae deletion strains, locus YOL006C, strain TOP1, stronger effect = lower value 1.23 | S. cerevisiae deletion strains, locus YOL012C, strain htz1 1.32 | S. cerevisiae deletion strains, locus YOL147C, strain pex11, stronger effect = lower value 1 | S. cerevisiae deletion strains, locus YOR001W, strain rrp6, stronger effect = lower value 1 | S. cerevisiae deletion strains, locus YOR061W, strain CKA2, stronger effect = lower value 1.04 | S. cerevisiae deletion strains, locus YOR069W, strain VPS5, stronger effect = lower value 1.02 | S. cerevisiae deletion strains, locus YOR070C, strain gyp1, stronger effect = lower value 1.01 | S. cerevisiae deletion strains, locus YOR080W, strain dia2, stronger effect = lower value 1.02 | S. cerevisiae deletion strains, locus YOR083W, strain WHI5, stronger effect = lower value 1.01 | S. cerevisiae deletion strains, locus YOR106W, strain vam3, stronger effect = lower value 1 | S. cerevisiae deletion strains, locus YOR136W, strain idh2, stronger effect = lower value 1.02 | S. cerevisiae deletion strains, locus YOR144C, strain elg1, stronger effect = lower value 1.02 | S. cerevisiae deletion strains, locus YOR184W, strain ser1, stronger effect = lower value 1.06 | S. cerevisiae deletion strains, locus YOR231W, strain MKK1, stronger effect = lower value 1 | S. cerevisiae deletion strains, locus YOR265W, strain rbl2, stronger effect = lower value 1.01 | S. cerevisiae deletion strains, locus YOR270C, strain vph1, stronger effect = lower value 1.05 | S. cerevisiae deletion strains, locus YOR290C, strain snf2, stronger effect = lower value 0.981 | S. cerevisiae deletion strains, locus YOR316C, strain cot1, stronger effect = lower value 1.02 | S. cerevisiae deletion strains, locus YPL051W, strain arl3, stronger effect = lower value 1.01 | S. cerevisiae deletion strains, locus YPL055C, strain LGE1, stronger effect = lower value 1.08 | S. cerevisiae deletion strains, locus YPL078C, strain atp4, stronger effect = lower value 1 | S. cerevisiae deletion strains, locus YPL106C, strain sse1, stronger effect = lower value 1.02 | S. cerevisiae deletion strains, locus YPL240C, strain hsp82, stronger effect = lower value 1.03 | S. cerevisiae deletion strains, locus YPL256C, strain CLN2, stronger effect = lower value 1 | S. cerevisiae deletion strains, locus YPR119W, strain clb2, stronger effect = lower value 1.03 | S. cerevisiae deletion strains, locus YPR141C, strain kar3, stronger effect = lower value 1.02 | S. cerevisiae deletion strains, locus YPR163C, strain tif3, stronger effect = lower value 1.04 | S. cerevisiae deletion strains, locus YPR167C, strain met16, stronger effect = lower value 1.02 | S. cerevisiae deletion strains, strain wtn01, stronger effect = lower value 1.04 | S. cerevisiae strains, strain wild type, stronger effect = lower value 1.04
active: S. cerevisiae deletion strains, locus YKR001C, strain vps1, stronger effect = lower value 1.11 [resistant]

Reference: PubChem BioAssay AID1159580 (chemical genetic matrix, 2015)
